# Assay results as given in PubChem BioAssay AID1628 (Sanford-Burnham Center for Chemical Genomics, 2009).
# Screen size: about 190,000 compounds; about 930 (0.49%) were called active. The list shows a part of the results. Potency and affinity values are given separately. A number with no mark means an inactive call.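 Rule for the calls: active = z-score of insulin promoter reporter brightness in nuclei below -3 at 5 µM, with at least 500 cells counted; inconclusive = wells with under 500 cells, flagged as toxic or sparse; inactive = the rest.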
# Assay: decrease of insulin promoter-GFP reporter – imaging, high-content screening, mouse beta cells (AID 1628)
# Settings: MIN6 insulin promoter GFP reporter, at 5 µM, active compounds read low
row,SMILES,z-score
1,O=C(C1CCC1)N1CCc2cc(S(=O)(=O)NCCN3CCN(c4ccccc4F)CC3)ccc21,-4.42 (active)
2,COc1ccc(NC2=Nc3ccccc3N3C2=Nc2c(c(C)nn2-c2ccc(C)cc2)C3c2cccnc2)cc1 (stereo not given),3.08
3,c1ccc2c(c1)[nH]c1c(NCC3CCCO3)ncnc12 (stereo not given),-3.45 (active)
4,c1ccc2c(c1)[nH]c1c(N3CCC4(CC3)OCCO4)ncnc12,-4.74 (active)
5,COc1ccc(C2CC(C(F)(F)F)n3nc(C(=O)NCc4cn(C)nc4C)c(Cl)c3N2)cc1 (stereo not given),-9.71 (active)
6,CCCS(=O)(=O)N1CCN(Cc2ccccc2[N+](=O)[O-])CC1,-3.06 (active)
7,CCOC(=O)c1nn(-c2ccc(Cl)cc2Cl)c(=N)c(C#N)c1C,10.8
8,COc1ccc(-n2c(SCC(=O)Nc3cccc4ccccc34)nc(O)cc2=O)cc1,-6.42 (active)
9,CCCC1CC(=O)OC1(C)C(=O)CSc1n[nH]c(-c2ccccc2)n1 (stereo not given),-5.89 (active)
10,CCCCNC(=O)C1CC(=O)N(C2CCCCC2)C1 (stereo not given),3.02
11,COC(=O)c1sc(NC(=O)c2ccco2)nc1C,1.53
12,Nc1c(C(=O)c2cccs2)sc2nsc(SCCN3CCCCC3)c12,8.75
13,O=C1CC(=O)C(n2cncn2)C(c2ccc(Cl)cc2)C1 (stereo not given),-5.08 (active)
14,Cc1cccc2sc(NNC(=O)c3ccc4c(c3)OCCO4)nc12,3.4
15,COc1ccc(NC(=O)C2CCN(Cc3cnn(-c4ccccc4)c3-n3cccc3)CC2)cc1OC,-4.57 (active)
16,Nc1c(C(=O)NC2CCCC2)sc2nc(-c3cccs3)ccc12,3.89
17,Cc1ccc(C(=O)NN2C(=O)/C(=C/c3cn(C)c4ccccc34)SC2=S)cc1,4.98
18,N#Cc1cc([N+](=O)[O-])ccc1N1CCCC1,-5.65 (active)
19,OC(CNCC1CCCO1)COc1ccc(OCC(O)CNCC2CCCO2)cc1 (stereo not given),1.04
20,CCN1C(=O)/C(=C/c2ccc(N3CCCC3)cc2)NC1=S,15.8

row,SMILES,z-score
1,CCOC(=O)C1CCN(S(=O)(=O)c2ccc3c(c2)CCCN3C(C)=O)CC1,-4.86 (active)
2,CCOc1ccccc1CNC(=O)c1cn(C)c(=O)c2c1c1ccccc1n2C,1.59
3,CC(=O)Oc1ccc(OC(C)=O)c(SCCCCCCl)c1,-3.45 (active)
4,CCOc1ccc2[nH]c(=O)c(CN(Cc3cccs3)C(CC)c3nnnn3C(C)(C)CC)cc2c1 (stereo not given),-3.01 (active)
5,Cc1csc(SC(C)C(=O)NCC(=O)Nc2ccc(F)c(F)c2F)n1 (stereo not given),4.91
6,COc1cc(C)c(Cl)cc1S(=O)(=O)NCc1ccncc1,-4.94 (active)
7,CCN(CC)c1ccc2cc(-c3nc(-c4ccc(OC)cc4)cs3)c(=O)oc2c1,17
8,CCN(CCCCN1C(=O)c2ccccc2C1=O)c1ccc2c(c1)C(=O)N(C)C2=O,-3.55 (active)
9,COC(=O)c1c(NC(=O)CC2Nc3cc(C)c(C)cc3NC2=O)sc(C)c1C (stereo not given),6.44
10,N#C/C(=C/c1ccc(N2CCCCC2)o1)C(=O)Nc1ccc2ccccc2c1,12.9
11,CCCn1c(CN2CCN(c3cccc(Cl)c3)CC2)nc2c1c(=O)n(C)c(=O)n2C,-6.4 (active)
12,CCOC(=O)c1nnn(-c2nonc2N)c1-c1ccc(OC)cc1,-5.06 (active)
13,Cc1nn(C)cc1N1C(=O)c2cccc3c(N)ccc(c23)C1=O,5.94
14,c1ccc(-c2nnc3sc(CN4CCc5ccccc54)cn23)cc1,-0.03
15,CCN1CCN(C(=O)c2cn(CC)c3ccc(S(=O)(=O)N(C)C)cc3c2=O)CC1,2.68
16,CCOC(=O)c1cnc(-n2nc(C)cc2C)nc1NCc1ccccc1,-3.75 (active)
17,Cc1cc(N2CCOCC2)nc2ccc(NC(=S)N3CCCCC3C)cc12 (stereo not given),1.7
18,CCOC(=O)c1ccc(Nc2ccc(-c3ccc(OC)c(OC)c3)nn2)cc1,-3.46 (active)
19,CCC(C)(C)C1CCc2c(sc(NC(=O)c3cccs3)c2C(N)=O)C1 (stereo not given),-3.17 (active)
20,CC(=O)NCCN=C(C)c1sc2ccccc2c1O,-3.06 (active)

row,SMILES,z-score
1,Cc1nn(C)c(C)c1S(=O)(=O)N(CC(=O)Nc1nccs1)c1ccc(C(C)C)cc1,3.98
2,O=C(C1CCC1)N1CCc2cc(S(=O)(=O)NCc3cccnc3)ccc21,-3.56 (active)
3,COc1ccc(C(=O)Nc2ccc3nc(C)sc3c2)cc1OC,1.51
4,CC1CCc2cc(F)ccc2N1C(=O)c1ccc2c(c1)OCO2 (stereo not given),-4.9 (active)
5,O=C1C2C3C=CC(C3)C2C(=O)N1CCc1ccccc1 (stereo not given),3.33
6,COc1ccc(-n2c(C)cc(C(=O)CSc3nn4c(=O)c(C(C)(C)C)nnc4s3)c2C)cc1,-4.21 (active)
7,COc1ccc(N2C(=O)CCC(C(=O)NCCCN3CCC(C)CC3)C2c2ccc(OC)c(OC)c2)cc1 (stereo not given),4.36
8,CC(C)N1CC=C2C(C#N)=C(N)C(C#N)(C#N)[C@H](c3ccoc3)[C@H]2C1,9.66
9,Nn1c(=O)[nH]c2ccccc2c1=O,-0.08
10,CCOc1ccc(-n2c(O)c(/C=N/Nc3nnc(C)c(=O)[nH]3)c3ccccc3c2=O)cc1,-5.62 (active)
11,O=C(NNS(=O)(=O)c1ccc(F)cc1F)c1csc(-c2cccnc2)n1,-3.45 (active)
12,COCCCNC(=O)c1c(N)n(/N=C/c2cccnc2)c2nc3ccccc3nc12,-3.07 (active)
13,CCN1CCc2c(sc(NC(=O)Nc3ccc(Cl)c(Cl)c3)c2C(N)=O)C1,16
14,CCN(CC)c1ccc(/C=N/Nc2nc(C)cc(C)n2)cc1,-3.23 (active)
15,COc1cccc(OCCOc2cccc(/C=N/n3cnnc3)c2)c1,-5.3 (active)
16,CC1(C)c2ccccc2N2CC(=O)NC21/C=C/c1ccco1 (stereo not given),3.29
17,Cc1ccc(-c2cn3cccnc3n2)cc1,2.84
18,Nc1c(C(=O)C2CC2)sc2nc(-c3cccs3)cc(C(F)(F)F)c12,15.5
19,C/C(=C\c1ccccc1)CN1CCN(c2ccccc2)CC1,1.49
20,Cc1cccc(Cn2c(NCCO)nc3c2c(=O)n(C)c(=O)n3C)c1,-9.37 (active)
